An excerpt weighted towards active compounds, which were near 21% of everything screened.
HCV inh: inhibitors of hepatitis C virus infection | Huh7.5.1 HCVcc-Cre infection, luciferase reporter, 44 h | Potency, µM (series often up to 41.8 µM), for inactives: at the highest dose activity change, negative = inhibition, hits mostly inhibitors | 3.4% of 340,000 active | AID 651820; also: potency is read from the fitted curve at half-maximal effect; % is scaled to controls: 0 for no effect and ±100 for the full control effect
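Luciferase read-out (15 sec integration) after a 15 min room-temperature substrate step quantifies HCVcc-Cre infection. Cells, 1,000 per well, had compound added 4 h post-plating, then virus at ~0.5 moi, and were cultured 44 h.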
Cycloheximide cs: affects cycloheximide protein synthesis inhibition readout, counter-screen. cell reporter, cycloheximide protein synthesis inhibition counterscreen. max response, %. 12% of 300,000 active. AID 2314; in the data active = max response mostly above about 13%, no sharp cut-off; inactive = mostly below about 14%; also: read at 38.3 µM for the half of the compounds with a filed dose; 0% is about no effect
Pf growth 96h: P. falciparum growth inhibition at 96 hour, primary screen for plastid delayed-death inhibitors; P. falciparum luciferase reporter growth, 96 h; Potency, µM (doses to about 28.7 µM), for the others: top-dose activity change, negative = inhibition, most hits filed as inhibitors; 6.9% of 320,000 active; AID 504834; also: potency is read from the fitted curve at half-maximal effect; % is scaled to controls: 0 for no effect and ±100 for the full control effect
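Two-generation exposure (96 h) targets delayed-death phenotype. Reporter parasites carrying integrated firefly luciferase, in red cells at 2% hematocrit and 0.05% parasitemia final, kept at 37 C, 5% CO2; luminescence loss indicates inhibition.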
Shiga toxin inh: Shiga toxin inhibition. 9.2% of 290,000 active. Vero cells, Shiga toxin protein synthesis inhibition reporter. AID 2315. inhibition, % at 38.7 µM; in the data active = inhibition mostly above about 28%, no sharp cut-off; inactive = mostly below about 43%; also: 0% is about no effect
HCMV inh: blocks human cytomegalovirus replication; HFF cells, HCMV-luciferase reporter, 72 h; active compounds read low; activity change, negative = inhibition, % at 57.5 µM; 4.5% of 410,000 active; in the data active = activity change below about -60%; inconclusive = no clear call, values can overlap the other calls; inactive = above about -39%; also: % is scaled to controls: 0 for no effect and ±100 for the full control effect
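After 16 h attachment at 37C, HFF cells received test compound and HCMV-luciferase (1 PFU/cell); reporter luminescence read 72 h later, data normalized against buffer-only and known inhibitor Salinomycin.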
Pf growth 48h: P. falciparum growth inhibition at 48 hours (one generation). P. falciparum luciferase growth in erythrocytes, 48 h. Potency, µM (series often up to 28.7 µM), for the others: top-dose activity change, negative = inhibition, actives largely listed as inhibitors. 5.9% of 310,000 active. AID 504832; also: potency is read from the fitted curve at half-maximal effect; % is scaled to controls: 0 for no effect and ±100 for the full control effect
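Growth was read as firefly luciferase luminescence after a 48 h, 37 C, 5% CO2 exposure of compounds to reporter-bearing P. falciparum cultures (0.1% parasitemia, 2% hematocrit final) in Albumax-supplemented RPMI 1640.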
* = called active by the depositor; ? = inconclusive; · = no result shown; ! = not confirmed by another sample; [ ] = dose if it differs, or a comment. Unless noted, calls follow the shape of the dose curve; as a rule, active = well fitted inhibition curve with a large enough effect; inconclusive = small, poorly fitted or top-dose-only effect, or another doubt; inactive = no such curve, though single readings can be large or run the other way.

SMILES | HCV inh | Cycloheximide cs | Pf growth 96h | Shiga toxin inh | HCMV inh | Pf growth 48h
COC(=O)c1ccc2nc(NC(=O)COC(=O)CSc3nc(C)cc(C)n3)sc2c1 | -12.6% | 31.2* | 4.1% | 64.9* | 110.1 | 76.5%
Cc1ccc(S(=O)(=O)Nc2cccc(-c3ccc(N4CCCC4)nn3)c2)c(C)c1 | · | · | · | · | -32.4 | ·
O=C(Nc1sc2c(c1C(=O)NCc1ccccc1)CCCC2)c1cc(=O)c2ccccc2o1 | · | · | · | · | -12.1 | ·
CCn1cc(S(=O)(=O)c2cc(C)cc(C)c2)c(=O)c2cc(F)c(N3CCCCC3)cc21 | · | · | · | · | 2.8 | ·
Cc1ccc(NC(=O)NC2=NN(c3ccccc3)C(=O)/C2=C2/CCCN2C)cc1 | 17.4% | 27.0* | 52.5% | 89.6* | -38.7 | 206.5%
COC(=O)CNC(c1ccccc1)c1cc(Br)ccc1NC(=O)c1ccccc1 (stereo unspecified) | · | · | · | · | -17.0 | ·
CCOC(=O)c1c(C)[nH]c(C)c1S(=O)(=O)N1CCC(C(=O)Nc2ccccn2)CC1 | · | · | · | · | -12.0 | ·
CCOC(=O)c1ccc(NC(=O)c2ccc(NS(C)(=O)=O)cc2)cc1 | 11.2µM* | 11.7 | -1.7% | 15.4 | ? | ?
CN(C)C(=O)/C=C\c1cn(-c2ccccc2)nc1-c1ccc2c(c1)OCCO2 | -28.5% | 0.4 | 10.3% | 1.2 | -84.9* | ?
O=C(O)c1ccc(NC(=O)c2cn(-c3ccccc3)nc2-c2ccc(Br)cc2)cc1 | 9.6% | -5.9 | 159.9%[5.75 µM] | -9.4 | -63.6*! | -4.5%
CCn1nccc1C(=O)Nc1nccs1 | 13.2% | 4.4 | 1.8%[5.75 µM] | 5.3 | 33.1 | 13.5%
CCOC(=O)c1cc(-c2ccc(N)cc2)sc1N | ? | 53.9* | -24.3% | 66.4* | 27.4 | -54.5%
O=C(NCCc1ccccc1)c1ccc(S(=O)(=O)N2CCCC2)cc1 | 13.8% | · | -23.2% | · | 32.2 | -15.4%
COc1ccccc1CCNC(=O)c1csc2c1CCCC2 | ? | 13.1 | ? | 37.8* | -9.3 | ?
C[C@H](CO)N1C[C@H](C)[C@@H](CN(C)Cc2ccc(C(=O)O)cc2)Oc2c(NS(=O)(=O)c3ccc(F)cc3)cccc2C1=O | 12.4% | · | · | · | -31.7 | ·
CC(=O)Nc1ccc(S(=O)(=O)N[C@@H](C)C(=O)NC2CCCc3ccccc32)cc1 (stereo partly specified) | -0.5% | · | · | · | -35.5 | ·
c1cc2c(cc1OCCNC1CCCC1)CCC2 | · | 8.0 | 11.7µM* | -3.9 | · | -18.4%
Fc1ccc(N/N=C/c2ccc(N3CCOCC3)cc2)c(F)c1 | ? | 34.0* | 90.6% | 75.1* | -12.2 | 73.1%
CC1(C(=O)NS(=O)(=O)c2ccc(Br)cc2)CCN1C(=O)CCc1cccs1 (stereo unspecified) | · | · | · | · | 1.6 | ·
CC(C)(C)c1ccc(C(=O)N/N=C2\C3CN4CCN(C3)CC2(c2ccccc2)C4)cc1 | -5.5% | 1.2 | 50.9% | -10.8 | -25.3 | 1.1%
CN(C1CCCCC1)S(=O)(=O)CCNC(=O)c1ccccc1 | -4.1%[8.37 µM] | · | 46.6% | · | -8.9 | 17.6%
O=S(=O)(Nc1ccc(N2CCOCC2)cc1)c1ccc(F)cc1F | 20.7% | -1.6 | 1.9% | -6.1 | ? | 45.6%
Cn1c(SCn2nnc3ccccc3c2=O)nc2ccccc2c1=O | · | 0.5 | 13.8% | -2.0 | · | 3.3%
COc1ccc(/C(C)=N/Nc2ccc(C(=O)O)cc2)cc1OC | 4.2% | 40.5* | 225.0% | 62.8 | 20.7 | 256.4%
COc1ccc(NC(=O)c2cc(C)nn2-c2ccccc2)cc1 | 6.7% | 37.2* | 16.1% | 58.2* | -15.0 | -0.9%[0.00184 µM]
SMILES | HCV inh | Cycloheximide cs | Pf growth 96h | Shiga toxin inh | HCMV inh | Pf growth 48h
COC(=O)c1[nH]c2cccc(Cl)c2c1NC(=O)CN(C)C1CCCCC1 | ? | -11.4 | 8.28µM* | -12.2 | 37.6 | ?
CCc1c(C)nc2ncnn2c1N1CCN(S(=O)(=O)c2ccc(OC)cc2)CC1 | 1.78µM* | -3.3 | ? | 20.2 | -71.9* | 2.6%
CCc1ccccc1OCC(=O)Nc1cccc(S(=O)(=O)N2CCCC2)c1 | ? | · | ? | · | -28.9 | ?
Cc1ccc(S(=O)(=O)Nc2cccc(-c3ccc(N4CCCCC4)nn3)c2)s1 | · | · | · | · | 20.8 | ·
COc1ccc(/C=N/NC(=S)Nc2cc(S(=O)(=O)N3CCOCC3)ccc2N2CCOCC2)cc1O | 10µM* | -3.8 | ? | -2.4 | -30.3 | ?
CCN(C(=O)c1cc(S(=O)(=O)N2CCCCC2)c[nH]1)c1ccc(OC)cc1 | -18.8% | -2.8 | -21.6% | -1.4 | -66.7* | -1.9%
CCOC(=O)CN1C=C(c2ccc3ccccc3n2)C(C[N+](=O)[O-])c2ccccc21 (stereo unspecified) | -19.1% | 11.1* | 4.9% | 22.4 | · | ·
O=C(COc1ccc(F)cc1Cl)Nc1cccc(S(=O)(=O)N2CCCCCC2)c1 | ? | · | 13.1µM* | · | -17.0 | ?
Cc1cc(N2CCN(C)CC2)nc2ccccc12 | -13.2% | -1.5 | 13.1% | 3.6 | -19.7 | ·
Cc1ccc2nc(CCc3ccc(N)cc3)[nH]c2c1 | -6.7% | 49.9* | -2.8% | · | 28.1 | ?
CCn1ncc(C2=NOC(C(=O)Nc3cnn(C45CC6CC(CC(C6)C4)C5)c3)C2)c1C (stereo unspecified) | -22.7% | -2.3 | 0.0% | -7.4 | -82.8* | 5.86µM*
O=C(CC[C@H]1O[C@@H](n2cnc3c(NC(=O)c4ccccc4)ncnc32)[C@H](O)[C@@H]1O)NCCCN1CCOCC1 | · | · | · | · | 0.6 | ·
O=C(Nc1ccccc1F)C(=O)c1cn(CC(=O)N2CCCCC2)c2ccccc12 | -21.8% | 32.7* | -11.2% | 53.9* | -5.0 | 9.0%
CCCn1c(SCC(=O)Nc2ccc3c(c2)OCCO3)n[nH]c1=O | 14.2% | · | 2.3% | · | 35.4 | -11.7%
C=CCNC(=S)/C(=C(\[O-])c1ccc(Cl)cc1)[n+]1ccccc1 | 11.6% | -1.2 | ? | -3.2 | -8.6 | ?
O=C(COc1ccc(Br)cc1)Nc1cccc2cccnc12 | · | · | · | · | -0.6 | ·
Cc1cc(C)c(NC(=O)CCCn2c(C)c3cnn(-c4ccccc4)c(=O)c3c2C)c(C)c1 | · | · | · | · | -20.3 | ·
CCn1cc(C(=O)N[C@H](C)c2ccccc2)c(=O)c2cc(F)c(N3CCN(C)CC3)cc21 | ? | -3.4 | 11.7µM* | -9.4 | 22.7 | ·
C=CC[C@@H](CC(=O)OC(C)(C)C)C(=O)OC[C@H]1CCCN1C(=O)[C@@H](CC=C)CC(=O)NCCO | -1.5% | · | · | · | 2.8 | ·
CCOC(=O)N1CCN(C(=S)NC(=O)c2cccc(OC)c2)CC1 | 16.2% | · | · | · | 26.3 | ·

Compound activity (PubChem)
